From ChEMBL document CHEMBL3433997, “St. Jude Leishmania screening dataset” (2016) come the findings set out here.

The inhibition is the drop in the measured response relative to a control, in per cent.

Holding throughout (format): functional
The target of assay [1] is Solute carrier family 2, facilitated glucose transporter member 1 (Homo sapiens) (UniProt P11166). Nature of the assay: ST_JUDE_LEISH: Cytotoxicity at 2uM final concentration against transgenic Leishmania Mexicana promastigotes LmGLUT1 that are glucose transport deficient and complemented with the human glucose transporter GLUT1. Activity is measured by DNA content using SYBR green in vitro.

Assay [2] concerns the target Hexose transporter 1 (Plasmodium falciparum) (UniProt O97467). Nature of the assay: ST_JUDE_LEISH: Cytotoxicity at 2uM final concentration against transgenic Leishmania Mexicana promastigotes LmPfHT that are glucose transport deficient and complemented with the Plasmodium falciparum hexose transporter. Activity is measured by DNA content using SYBR green in vitro.
For assay [3], the target named is Glucose transporter (Leishmania mexicana) (UniProt O61059). As to the kind of experiment: ST_JUDE_LEISH: Cytotoxicity at 2uM final concentration against transgenic Leishmania Mexicana promastigotes LmGT2 that are glucose transport deficient and complemented with the L. Mexicana glucose transporter 2. Activity is measured by DNA content using SYBR green in vitro.

The structures appear in SMILES notation.

Solute carrier family 2, facilitated glucose transporter member 1 (Homo sapiens), sequence (P11166 whole entry): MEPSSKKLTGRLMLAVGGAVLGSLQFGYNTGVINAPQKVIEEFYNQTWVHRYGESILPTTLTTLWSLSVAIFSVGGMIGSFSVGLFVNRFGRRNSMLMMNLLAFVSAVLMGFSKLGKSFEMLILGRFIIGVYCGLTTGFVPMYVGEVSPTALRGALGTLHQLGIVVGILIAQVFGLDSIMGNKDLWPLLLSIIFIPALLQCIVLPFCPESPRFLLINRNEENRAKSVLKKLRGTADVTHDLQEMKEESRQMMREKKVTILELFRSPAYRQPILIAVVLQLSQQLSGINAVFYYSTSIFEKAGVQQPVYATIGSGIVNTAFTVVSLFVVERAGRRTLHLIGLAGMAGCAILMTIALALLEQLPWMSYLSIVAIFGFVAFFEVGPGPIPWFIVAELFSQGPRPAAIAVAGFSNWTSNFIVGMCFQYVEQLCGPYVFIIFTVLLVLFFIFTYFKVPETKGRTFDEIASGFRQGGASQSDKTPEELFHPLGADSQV

Take `CCOCc1cnc(C)nc1CNC(=O)c1c(C)[nH]c2ccc(C)cc12`: the inhibition was determined as 0.96% in assay [1], 0.7% in assay [2] and 1.12% in assay [3].

`CC[C@H](C)CNC(=O)c1cncc(-c2cccc(CNCCCc3ccccc3)c2)c1`: the inhibition in assay [1] amounted to 4.76%; in assay [2], 3.06%; in assay [3] it was 4.25%.

On to `COc1cc(NC(=O)c2sc(-c3ccc(Cl)cc3)cc2NC(=O)CN2CC[C@@H](O)C2)ccc1OCCN1CCCC1`, for which the inhibition in assay [1] was found to be 23.1%; in assay [2], 15.1%; in assay [3] it was 4.88%.

Consider `Cc1c(-c2cccc(C(C)(C)NCCCN3CCCCC3)c2)cnc(N)c1C`, for which the inhibition in assay [1] was -0.39%; in assay [2], -0.25%; in assay [3], 0.62%.

In the case of `CC(C)(C)NS(=O)(=O)c1cc(C(=O)N2CCC(CCN3CCC(O)(c4cccc(C(F)(F)F)c4)CC3)(c3cccc(F)c3)CC2)c(Cl)cc1F`, the results for the inhibition in assay [1], in assay [2] and in assay [3] were 1.73%, 1.52% and -0.37%, respectively.

In the case of `CC(Sc1nnc(-c2ccccc2Br)[nH]1)C(=O)Nc1ccc(F)cc1` (centres undefined), the inhibition in assay [1] turned out to be 10.4%; in assay [2] it was 9.07%; in assay [3], 6.58%.

In the case of `O=C(N[C@@H](CC1CCCCC1)C(=O)NC1CC1)c1ccc(O)c(-c2cccc(C(F)(F)F)c2)c1`, the inhibition in assay [1] turned out to be 3.48%; in assay [2] it was 2.6%; in assay [3], 3.88%.

In the case of `c1ccc(Oc2ccc(Nc3ccnc4cc(-c5ccc(CN6CCCCC6)o5)ccc34)cc2)nc1`, the inhibition in assay [1] is -2.19%; in assay [2], -1.27%; in assay [3], 0.73%.

For the compound `CCc1nc2c(N)nc(N)nc2nc1-c1ccc(OC)cc1`, the inhibition in assay [1] was 0.85%; in assay [2] it was 0.84%; in assay [3] it was 1.23%.

Regarding `O=C(c1cccc(Br)c1)N1CCN(c2ccc([N+](=O)[O-])c(NC3CC3)c2)CC1`, the inhibition in assay [1] is 4.9%; in assay [2] it was 4.63%; in assay [3], 1.63%.

In the case of `COc1csc2cc(Br)ccc12`, the inhibition in assay [1] turned out to be 1.01%; in assay [2], 1.16%; in assay [3], 0.18%.

On to `CN1CCC(C(=O)Nc2cccc(-c3ccc(-c4nc5ccccc5[nH]4)cc3)c2)CC1`, for which the results for the inhibition in assay [1], in assay [2] and in assay [3] were -0.41%, 1.25% and 1.04%, respectively.

For `CC[C@H]1CN2CCc3c([nH]c4ccccc34)[C@@H]2C[C@@H]1CC1c2cc(OC)c(OC)cc2CCN1C` (some centres undefined), the inhibition was 9.81% in assay [1], 10% in assay [2] and 9.79% in assay [3].

In the case of `O=S(=O)(c1ccc2ccccc2c1)N1CCCN(Cc2ccc(OCCCN3CCCCC3)cc2)CC1`, the figures for the inhibition in assay [1], in assay [2] and in assay [3] were 63%, 71.4% and 45.5%, respectively.

With `NOCCCCOc1ccc(Br)cc1`, the inhibition in assay [1] was 3.74%; in assay [2], 5.13%; in assay [3], 2.59%.

With `CCOC(=O)C(C#N)NC(=O)C=Cc1ccccc1` (centres undefined), the inhibition was determined as 7.73% in assay [1], 6.93% in assay [2] and 5.14% in assay [3].

In the case of `CCNc1cc(C(=O)N[C@@H](Cc2cccc(F)c2)[C@H](O)CNC(C)CCCC(C)C)cc(N2CCCCS2(=O)=O)c1` (some centres undefined), the inhibition in assay [1] came to 1.15%; in assay [2] it was 2.92%; in assay [3], 1.42%.

For `C=C(C)CSc1nc2c(c(=O)n1Cc1ccco1)C1(CCCCC1)Cc1ccccc1-2`, the inhibition in assay [1] worked out at 3.67%; in assay [2] it was 3.16%; in assay [3], 4.72%.

Regarding `Cc1noc(-c2cccs2)c1C(=O)NCCc1cccc(Cl)c1`, the inhibition in assay [1] stood at 5.34%; in assay [2], 5.32%; in assay [3], 2.4%.

Take `O=C(NC1CCN(Cc2ccccc2)CC1)c1ccc(-c2nc3cc(Cl)c(Cl)cc3[nH]2)c(F)c1`: the inhibition in assay [1] is 10.3%; in assay [2], 9.26%; in assay [3] it was 9.86%.

As for `Nc1ccc(-c2ccc3ccnc(N)c3c2)cc1`, the inhibition in assay [1] is 0.24%; in assay [2] it was -0.79%; in assay [3], 1.39%.

Turning to `Cc1cc(C)cc(-n2c(C)cc(/C=C3\SC(=Nc4ccc(Cl)cc4)NC3=O)c2C)c1`, the inhibition came out at 5.26% in assay [1], 7.1% in assay [2] and 1.22% in assay [3].

As for `COc1ccc(CN2CCC(NCc3cccc(-n4ccnc4)c3)CC2)cc1`, the inhibition amounted to 3.99% in assay [1], 3.17% in assay [2] and 2.72% in assay [3].

As to `O=C(Nc1ccccc1)N(Cc1cccc(-c2cccc(CNCc3ccc4c(c3)OCO4)c2)c1)C1CCN(Cc2ccccc2)CC1`, the values for the inhibition in assay [1], in assay [2] and in assay [3] were 0.53%, 1.69% and 2.79%, respectively.

With `CCOc1ccc(-c2nonc2NC(=O)c2ccccc2)cc1OCC`, the values for the inhibition in assay [1], in assay [2] and in assay [3] were 4.72%, 2.09% and 3.26%, respectively.

For `O=C(Nc1ccc(-c2nc3ccccc3[nH]2)cc1)c1cccc(S(=O)(=O)N2CCOCC2)c1`, the inhibition stood at 4.9% in assay [1], 5.13% in assay [2] and 4.05% in assay [3].

For `CN1CCC[C@H]1COc1ccc(CN2CC[C@H](NC(=O)c3ccc(Cl)c(Cl)c3)C2)cc1Cl`, the inhibition in assay [1] was 1.83%; in assay [2] it was 0.86%; in assay [3], -0.76%.

For the compound `CC[C@H](C)CNC(=O)c1cncc(-c2cccc(CN(C)C3CCN(C)CC3)c2)c1`, the inhibition worked out at 2.22% in assay [1], 2.75% in assay [2] and 3.37% in assay [3].

Take `COc1ccc(CNCCc2cccs2)cc1-c1cccc(S(=O)(=O)NCCN2CCCC2)c1`: the inhibition in assay [1] was determined as 2.17%; in assay [2], 2.94%; in assay [3], 0.9%.

For the compound `CCNc1cc(C(=O)N[C@@H](Cc2ccccc2)[C@H](O)CNC(C)Cc2cccc(Cl)c2)cc(N2CCCCS2(=O)=O)c1` (some centres undefined), the values for the inhibition in assay [1], in assay [2] and in assay [3] were 0.81%, 2.5% and -1.63%, respectively.

Take `COc1cc(F)c2nccc([C@@H](O)CN3CCC(NCc4cc5c(cc4F)OCCO5)CC3)c2c1`: the inhibition was 1.5% in assay [1], 0.69% in assay [2] and -2.93% in assay [3].

`Cc1ccc(Nc2nc(N/N=C/c3cccc(O)c3)nc(Nc3ccc([N+](=O)[O-])cc3)n2)cc1C`: the inhibition was 3.08% in assay [1], 3.36% in assay [2] and 2.77% in assay [3].

For the compound `CC(C)C1C(=O)N(S(C)(=O)=O)C2CCN(C(=O)c3ccc(CN4CCCCC4)c([N+](=O)[O-])c3)C12` (centres undefined), the inhibition in assay [1] was 3.87%; in assay [2] it was 4.49%; in assay [3], -1.4%.

On to `COc1cccc2c(C)cc(NCc3ccc(Cl)cc3)nc12`, for which the inhibition is 4.96% in assay [1], 4.71% in assay [2] and 3.54% in assay [3].

Consider `Cc1nnc2c(NC(=O)NC3CCCC3)cc3ccc(-c4cccc(CN5CCN(C)CC5)c4)cc3n12`, for which the inhibition in assay [1] was 6.21%; in assay [2], 6.49%; in assay [3], 5.53%.

As for `CCOc1c(OC)ccc2c1CCN(CCN1CCC(CNC(=O)c3ccc(-c4ccc(C(F)(F)F)cc4)cc3)CC1)C2`, the inhibition in assay [1] was -1.88%; in assay [2], -0.64%; in assay [3] it was 0.24%.

As for `CNC(=O)C1Cc2c([nH]c3c(C)cccc23)C2(N1)C(=O)Nc1ccc(OC(F)(F)F)cc12` (centres undefined), the inhibition in assay [1] was determined as 1.24%; in assay [2] it was 1.59%; in assay [3], 3.8%.

Take `Cc1cc(NC(=O)NCCN2CCC(NS(=O)(=O)c3ccccc3F)CC2)c2ccccc2n1`: the inhibition in assay [1] came to 1.57%; in assay [2] it was 2.12%; in assay [3], 0.24%.

For `N#Cc1cccc(CN2CCCN(Cc3ccc(C(=O)Nc4ccc(Cl)cc4)cc3)CC2)c1`, the inhibition in assay [1] was 4.41%; in assay [2], 5.4%; in assay [3] it was -0.06%.

For the compound `CN(C)CC(=O)Nc1ccc(Nc2nccc(NCC(O)c3ccccc3)n2)cc1` (centres undefined), the inhibition in assay [1] came to 1.63%; in assay [2], 2.79%; in assay [3] it was 0.21%.

With `Cc1ccc(CNC(=O)[C@H](CCCN)Nc2cc(C)nc(NCC3CCCCC3)n2)cc1`, the inhibition in assay [1] came out at 1.46%; in assay [2], 1.17%; in assay [3] it was 0.32%.

With `COc1cc(-c2nnc(SCC(=O)Nc3cc(C)on3)n2C)cc(OC)c1O`, the inhibition was 7.83% in assay [1], 7.61% in assay [2] and 7.59% in assay [3].

As for `O=C(/C=C/c1ccc(-c2ccccc2)cc1)NCCCCCN1CCC(c2c[nH]c3ccccc23)CC1`, the inhibition in assay [1] is 0.3%; in assay [2], 4.35%; in assay [3], -1.76%.

As to `Cc1cccc2nc(-c3cccc(-c4ccc(NC(=O)CN5CCOCC5)cc4)c3)[nH]c12`, the inhibition in assay [1] was 4.78%; in assay [2] it was 4.5%; in assay [3], 2.97%.

Regarding `Cc1cccc2nc(-c3cccc(-c4cccc(NC(=O)CN5CCN(C)CC5)c4)c3)[nH]c12`, the figures for the inhibition in assay [1], in assay [2] and in assay [3] were 8.23%, 7.52% and 6.83%, respectively.

Take `COc1ccc(C(=C(C)CC(C)C(=O)O)c2ccccc2)cc1` (centres undefined): the inhibition in assay [1] is -0.12%; in assay [2], -0.23%; in assay [3], 0.28%.

For `c1ccc(CN2CCN(c3cc(-c4cncc(-c5ccccc5)c4)nc(-c4ccccc4)n3)CC2)cc1`, the values for the inhibition in assay [1], in assay [2] and in assay [3] were 1.99%, 2.26% and 1.99%, respectively.

`Cc1cc(N[C@@H](Cc2ccccc2)C(=O)NCCc2ccccc2)nc(NCc2ccccc2C)n1`: the results for the inhibition in assay [1], in assay [2] and in assay [3] were 2.31%, 2.04% and -0.14%, respectively.
